Activity calls are given as the source filed them. Unless noted, how the calls were made is not given here.

Experiment [1] in a line: compound effects on lung adenocarcinoma cell viability – A549, calcein-AM fluorescence, 48 h, basal, profiling panel (AID 1162). Further: test concentration not given here. The following applies: higher = more signal.
The nature of experiment [2]: compound effects on differentiated 3T3-L1 adipocyte viability – cell-based, 3T3-L1 adipocytes, calcein-AM fluorescence, 48 h, basal, profiling panel (AID 1163). Further: test concentration not given here. The following applies: 3T3-L1 adipocytes viability, higher = more signal.
Experiment [3] is described as follows: compound effects on hepatocellular carcinoma cell viability – HepG2, calcein-AM fluorescence, 48 h, basal, profiling panel (AID 1164). Further: test concentration not given here. Particulars: higher = more signal.
Experiment [4] can be described thus: compound effects on multiple myeloma cell viability – MM1S, calcein-AM fluorescence, 48 h, basal, profiling panel (AID 1165).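 Further: viability of MM1S multiple myeloma cells under basal unstimulated conditions; test concentration not given here.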 Particulars: higher = more signal.
The nature of experiment [5]: calcein-AM signal in unstimulated myeloma cells – cell-based, calcein-AM fluorescence, 48 h, PK04 Diversity Set, profiling panel (AID 1166).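 Further: cells grown under basal conditions without added stimulus; test concentration not given here.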 The following applies: RPMI8226 myeloma viability, higher = more signal.
A short description of experiment [6]: JC-1 mitochondrial signal, unstimulated HepG2 cells – cell-based, JC-1 fluorescence, 24 h, 100 nL compound, profiling panel (AID 1167). Further: test concentration not given here. The following applies: HepG2 mitochondrial potential, higher = more signal.
Experiment [7] can be described thus: JC-1 mitochondrial signal, unstimulated adipocytes – cell-based, JC-1 fluorescence, 3T3-L1 adipocytes, 24 h, 100 nL compound, profiling panel (AID 1168). Further: test concentration not given here. Particulars: JC-1 mitochondrial fluorescence, higher = more signal, called active from +8 up or from −8 down.
The nature of experiment [8]: JC-1 mitochondrial signal, unstimulated myeloma cells – cell-based, JC-1 fluorescence, RPMI8226, 24 h, 100 nL compound, profiling panel (AID 1169). Further: test concentration not given here. Particulars: JC-1 mitochondrial potential fluorescence, higher = more signal.
The nature of experiment [9]: JC-1 mitochondrial signal, unstimulated MM1S myeloma – cell-based, JC-1 fluorescence, 24 h, 100 nL compound, profiling panel (AID 1170). Further: test concentration not given here. The following applies: MM1S mitochondrial potential, higher = more signal.
Experiment [10] can be described thus: resazurin metabolic signal in A549 cells – cell-based, resazurin fluorescence, 24 h, PK04 Diversity Set, profiling panel (AID 1171). Further: test concentration not given here. The following applies: A549 viability, higher = more signal, called active from +8 up or from −8 down.
Experiment [11] is described as follows: resazurin metabolic signal in HepG2 cells – cell-based, resazurin fluorescence, 24 h, PK04 Diversity Set, profiling panel (AID 1172). Further: test concentration not given here. The following applies: HepG2 viability, higher = more signal. (The colour change of resazurin is a common sign of viable cells or microbes.)
Experiment [12] can be described thus: budding yeast growth changes without added modifier – OD600, strain BY4716, 24 h, basal condition, primary screen (AID 1173). Particulars: S. cerevisiae BY4716 growth, OD600, 24 h; higher = more signal, called active from +8 up or from −8 down.
A short description of experiment [13]: viability profiling in MM1S myeloma cells – cell-based, resazurin fluorescence, basal, 24 h, PK04 Diversity Set, profiling panel (AID 1174). Further: test concentration not given here. Particulars: higher = more signal, called active from +8 up or from −8 down.
In experiment [14] the target is Dihydroorotate dehydrogenase (quinone), mitochondrial (Plasmodium falciparum (isolate 3D7)) (UniProt Q08210). As to the kind of experiment: inhibition of P. falciparum DHODH – biochemical, C-terminal His tag, absorbance 600 nm, primary screen (AID 1175).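 Further: recombinant parasite enzyme with a five histidine tag at its C terminus; test concentration not given here.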 The following applies: PfDHODH enzyme, DCIP absorbance 600 nm; higher = more signal, called active from +8 up or from −8 down.

A short description of experiment [15]: inhibition of PAO1 biofilm formation – strain PAO1, LB-PBS medium, absorbance 600 nm, primary screen (AID 1176). Further: test concentration not given here. The following applies: P. aeruginosa PAO1 growth/biofilm, A600, 12 h; higher = more signal.
The nature of experiment [16]: growth modulation of vineyard yeast isolate – strain RM11-1a, OD600, basal, 24 h, primary screen (AID 1177).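 Further: cultures grown under basal conditions with no added stressor; test concentration not given here.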 The following applies: S. cerevisiae RM11-1a growth, OD600, 24 h; higher = more signal, called active from +8 up or from −8 down.
A short description of experiment [17]: growth of efflux-deficient E. coli DRC39 – strain DRC39, OD650, 24 h, E. coli filamentation inducers, primary screen (AID 1178).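 Further: growth measured as culture turbidity by optical density at 650 nm; test concentration not given here.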 Particulars: E. coli DRC39 acrAB, higher = more signal, called active from +8 up or from −8 down.
Experiment [18] can be described thus: growth of efflux-deficient E. coli DRC39 – strain DRC39, OD650, 48 h, E. coli filamentation inducers, primary screen (AID 1179).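 Further: screen aims at cell division blockers that make cells filament.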 Particulars: E. coli DRC39 delta-acrAB growth, higher = more signal, called active from +8 up or from −8 down.
A short description of experiment [19]: viability profiling in RPMI8226 myeloma cells – cell-based, resazurin fluorescence, basal, 24 h, PK04 Diversity Set, profiling panel (AID 1180).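 Further: RPMI8826 multiple myeloma cell line at 5000 cells per well; test concentration not given here.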 The following applies: higher = more signal.
Experiment [20] concerns the target E3 ubiquitin-protein ligase XIAP (Homo sapiens) (UniProt P98170). Kind of experiment: small molecules binding XIAP protein – biophysical, small-molecule microarray, fluorescence 635 nm, primary screen (AID 1181).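 Further: score merges 667 nm emission and signal to noise over triplicate slides.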 Particulars: higher = more signal.

Chain of Dihydroorotate dehydrogenase (quinone), mitochondrial (Plasmodium falciparum (isolate 3D7)) (Q08210 whole entry, looked up): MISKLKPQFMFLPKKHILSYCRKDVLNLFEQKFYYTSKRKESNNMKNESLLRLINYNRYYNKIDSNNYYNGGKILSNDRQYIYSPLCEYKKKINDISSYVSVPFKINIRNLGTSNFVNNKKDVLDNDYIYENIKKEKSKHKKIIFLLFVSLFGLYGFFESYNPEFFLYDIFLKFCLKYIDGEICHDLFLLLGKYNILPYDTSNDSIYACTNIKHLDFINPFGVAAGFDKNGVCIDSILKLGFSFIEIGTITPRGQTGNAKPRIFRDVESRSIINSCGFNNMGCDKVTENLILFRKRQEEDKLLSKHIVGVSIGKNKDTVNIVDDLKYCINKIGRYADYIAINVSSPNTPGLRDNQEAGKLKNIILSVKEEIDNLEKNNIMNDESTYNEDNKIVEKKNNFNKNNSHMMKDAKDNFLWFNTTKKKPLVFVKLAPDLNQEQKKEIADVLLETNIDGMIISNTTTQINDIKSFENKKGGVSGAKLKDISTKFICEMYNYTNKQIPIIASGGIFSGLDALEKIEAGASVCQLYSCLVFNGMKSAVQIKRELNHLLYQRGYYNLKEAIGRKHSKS
Chain of E3 ubiquitin-protein ligase XIAP (Homo sapiens) (P98170 whole entry, looked up): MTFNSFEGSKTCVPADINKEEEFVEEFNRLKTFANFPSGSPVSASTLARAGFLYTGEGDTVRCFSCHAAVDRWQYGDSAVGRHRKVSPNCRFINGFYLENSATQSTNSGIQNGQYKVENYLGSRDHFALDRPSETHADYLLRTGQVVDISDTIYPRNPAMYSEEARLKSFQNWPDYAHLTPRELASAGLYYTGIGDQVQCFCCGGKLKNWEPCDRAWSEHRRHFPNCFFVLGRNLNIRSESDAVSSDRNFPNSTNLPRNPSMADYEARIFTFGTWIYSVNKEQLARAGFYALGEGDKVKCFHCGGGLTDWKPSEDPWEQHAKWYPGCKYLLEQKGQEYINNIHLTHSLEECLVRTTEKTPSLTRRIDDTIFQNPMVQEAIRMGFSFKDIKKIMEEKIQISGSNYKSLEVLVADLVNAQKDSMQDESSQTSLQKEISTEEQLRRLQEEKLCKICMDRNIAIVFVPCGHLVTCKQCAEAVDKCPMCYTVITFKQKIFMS

For `COC(=O)c1c2oc(c1C(=O)OC)C(=O)N(C)Cc1cn(nn1)C[C@H](Cc1ccccc1)NC(=O)N[C@H](CO)CC2`, the z-score in experiment [1] was -0.145; in experiment [2] it was 0.129; in [3], -0.0951; in [4], 0.273; in [5] it was -0.743; in experiment [6], -0.649. The z-score is -0.164 (inactive) in experiment [7]; 0.256 in experiment [8]; -0.31 in experiment [9]; -0.213 (inactive) in [10]; -0.356 in experiment [11]; 0.415 (inactive) in experiment [12]. Besides, the z-score was -0.286 (inactive) in [13]; 0.0914 (inactive) in experiment [15]; 1.2 (inactive) in experiment [16]; -0.499 (inactive) in experiment [17]; -0.913 (inactive) in experiment [18]; -0.139 in [19]. In addition, the composite z-score in experiment [14] is 0.31 (inactive); in experiment [20], -0.0559.
Turning to `COC(=O)[C@H](Cc1ccccc1)N1CC(/C=C/C2CC2)=C[C@H]1[C@H](O)Cc1ccccc1`, the z-score in experiment [1] is 0.13; in [2], -0.0604; in [3] it was -0.551; in experiment [4], -3.38; in experiment [5], -3.98; in [6], -2.09. The z-score is 0.128 (inactive) in experiment [7]; -1.19 in [8]; -3.06 in experiment [9]; -0.395 (inactive) in experiment [10]; -0.57 in experiment [11]; -2.67 (inactive) in experiment [12]. Further, the z-score in [13] is -3.01 (inactive); in experiment [15] it was 0.188 (inactive); in experiment [16] it was -0.55 (inactive); in experiment [17] it was -0.0993 (inactive); in experiment [18], -0.0274 (inactive); in [19], -2.71. The composite z-score in [14] was -0.258 (inactive); in [20], -0.102.
With `COCCOC(=O)N1C(=O)[C@@]2(c3cc(C#Cc4ccc(OC)cc4)ccc31)[C@H](C(=O)Nc1nc3ccccc3s1)[C@H]1C(=O)O[C@H](c3ccccc3)[C@H](c3ccccc3)N1[C@@H]2c1ccc(O)cc1`, the z-score in [1] was 0.373; in [2], 1.31; in experiment [3] it was -0.375; in [4], -1.18; in experiment [5] it was -1; in experiment [6] it was -2.78. The z-score was 1.1 (inactive) in [7]; -0.544 in [8]; -0.766 in experiment [9]; 0.0344 (inactive) in [10]; -0.154 in [11]; -0.43 (inactive) in [12]. The z-score is 0.529 (inactive) in experiment [13]; 0.609 (inactive) in [15]; 0.735 (inactive) in [16]; 0.275 (inactive) in experiment [17]; -0.591 (inactive) in experiment [18]; 0.85 in experiment [19]. Also, the figures for the composite z-score in [14] and in experiment [20] were 1.17 (inactive) and 0.012, respectively.
For `COc1ccc([Si](C)(C)[C@H]2[C@H](CCO)O[C@@]3(C(=O)N(Cc4cccc(N5C(=O)COc6ccccc65)c4)c4ccccc43)[C@@H]2C)cc1`, the z-score is -0.533 in experiment [1]; 0.167 in [2]; -4.12 in experiment [3]; -2.21 in experiment [4]; -3.93 in [5]; 0.0559 in experiment [6]. In addition, the z-score in experiment [7] is 1.93 (inactive); in experiment [8], -1.05; in [9] it was -1.5; in experiment [10], -2.14 (inactive); in experiment [11] it was -2.46; in experiment [12], 0.422 (inactive). For the same molecule, the z-score was -3.44 (inactive) in experiment [13]; 2.44 (inactive) in [15]; 4.14 (inactive) in experiment [16]; 2.23 (inactive) in experiment [17]; 1.92 (inactive) in experiment [18]; -4.91 in [19]. Also, the composite z-score in experiment [14] is 0.858 (inactive); in experiment [20], -0.132.
For `COCCOC(=O)N1C(=O)[C@@]2(c3cc(C#Cc4ccc(OC)cc4)ccc31)[C@H](C(=O)Nc1nc3ccccc3s1)[C@H]1C(=O)O[C@H](c3ccccc3)[C@H](c3ccccc3)N1[C@@H]2c1ccc(OCCO)cc1`, the z-score is -0.205 in [1]; -0.106 in [2]; -1.07 in [3]; -1.59 in experiment [4]; -0.482 in experiment [5]; -3.17 in experiment [6]. In addition, the z-score in [7] is 2.92 (inactive); in [8], -0.604; in [9], -1.44; in experiment [10], -0.0799 (inactive); in experiment [11], -0.635; in [12], 3.03 (inactive). Further, the z-score in experiment [13] is -0.63 (inactive); in experiment [15], 2.32 (inactive); in [16] it was 3.64 (inactive); in experiment [17] it was -0.358 (inactive); in experiment [18], -0.486 (inactive); in experiment [19] it was -0.56. In addition, the composite z-score in experiment [14] was -0.27 (inactive); in [20] it was -0.075.
In the case of `CN1C(=O)C2C=CC(C(O)c3ccccn3)N(N(c3ccccc3)c3ccccc3)C2C1=O` (stereo not given), the z-score in experiment [1] was -0.711; in experiment [2], -1.63; in experiment [3], -0.108; in experiment [4], 0.0262; in experiment [5] it was -0.771; in experiment [6] it was -1.53. Further, the z-score is -0.695 (inactive) in experiment [7]; 0.305 in experiment [8]; -0.468 in experiment [9]; -0.859 (inactive) in experiment [10]; -1.15 in experiment [11]; 0.527 (inactive) in experiment [12]. Moreover, the z-score in experiment [13] is -0.555 (inactive); in [15] it was 1.01 (inactive); in experiment [16], 0.429 (inactive); in [17], -0.155 (inactive); in experiment [18] it was -0.38 (inactive); in experiment [19] it was -0.368. Besides, the composite z-score in [14] was 0.464 (inactive); in experiment [20], 0.304.
Turning to `COC(=O)[C@@]1(Cc2ccc(OC)cc2)[C@@H]2C(=CC(=O)[C@H]2CC(=O)C(=O)N(C)C)CN1C(=O)c1ccccc1`, the z-score in [1] is -1.85; in [2], 0.271; in experiment [3], -1.12; in [4], -2.29; in experiment [5] it was -4.37; in experiment [6], 0.607. Further, the z-score is -0.283 (inactive) in experiment [7]; -0.843 in [8]; -1.16 in experiment [9]; -1.34 (inactive) in experiment [10]; -1.2 in experiment [11]; 1.61 (inactive) in [12]. In addition, the z-score was -2.16 (inactive) in experiment [13]; 2.16 (inactive) in experiment [15]; 0.625 (inactive) in experiment [16]; -0.575 (inactive) in [17]; -0.798 (inactive) in [18]; -3.26 in experiment [19]. The composite z-score in [14] is -0.626 (inactive); in [20], 0.22.
`[N-]=[N+]=NCc1ccccc1[C@@H]1OC(c2ccc(OCCCO)cc2)=N[C@]1(CCS(=O)(=O)c1ccccc1)C(=O)NCC(O)CO` (stereo not given in full): the z-score was 1.3 in experiment [1]; 0.273 in experiment [2]; 1.4 in [3]; 0.481 in experiment [4]; 1.67 in experiment [5]; -0.142 in [6]. Further, the z-score in experiment [7] was 0.0693 (inactive); in experiment [8], -0.0493; in experiment [9] it was -0.198; in experiment [10], -0.911 (inactive); in [11], -0.618; in experiment [12], -0.543 (inactive). The z-score is -0.121 (inactive) in experiment [13]; 0.563 (inactive) in [15]; -0.397 (inactive) in [16]; 0.488 (inactive) in experiment [17]; 1.2 (inactive) in experiment [18]; -0.471 in experiment [19]. Further, the composite z-score in experiment [14] is -0.716 (inactive); in [20] it was 0.0731.
